# According to PubChem BioAssay AID1547 (National Center for Advancing Translational Sciences (NCATS), 2009):
# Activity calls are given as the source filed them.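 Rule for the calls: active = compound that significantly cut labelled fatty acid release from lipid-loaded liver cells compared with solvent alone; inactive = the rest.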
# Experiment: Secondary Assay for lipid storage modulators. NEFA Incorporation/Release.
# Details: AML12 cells, [3H]oleic acid NEFA release, at 5 µM, stronger effect = lower value
# From the text: Data Source: University of Maryland BioAssay Type: Secondary Description: NIH Molecular Libraries Probe Production Centers Network [MLPCN] NIH Chemical Genomics Center [NCGC] Assay Submitter (PI): Carole Sztalryd; GRECC/Geriatrics, Veterans Affairs Medical Center, Department of Medicine, School of Medicine, University of Maryland, Baltimore, Maryland, USA. Beller, Mathias; Max-Planck-Institut fur Biophysikalische Chemie, Germany. NCGC Assay Overview: Storing lipids as a reservoir for energy or the anabolism of elementary metabolites is a common feature of probably all cells and is conserved from bacteria to humans. The universal cellular lipid storage organelle is the so-called lipid storage droplet (LD). Although ubiquitous, LDs share a simple structure composed of a hydrophobic core that harbors the storage lipids, which is shielded by a droplet-specific phospholipid monolayer to which proteins are attached. The current model of LD biogenesis involves an incorporation of the lipid core into the membrane leaflets of the endoplasmic reticulum (ER) followed by a subsequent budding-like maturation of a LD, which ultimately pinches off. Once released, LD volume can increase by localized lipogenesis or fusion of existing droplet. Storage lipids are re-mobilized enzymatically by lipase activity. Lipase regulation in the adipocyte is heavily studied and involves multiple components including catecholamine signaling, the LD-associated proteins Perilipin and comparative gene identification (CGI-58) and at least two lipases named hormone sensitive lipase (HSL) and adipocyte triglyceride lipase (ATGL). LD regulation outside of the adipocyte is poorly understood and only few components are known. However, there is an urgent need to learn more about ectopic fat depots as mislocalized storage of lipids, for example in the liver or muscle, is an eminent health problem associated with insulin resistance or the metabolic syndrome. We developed a laser-scanning cytometer assay to enable 1,536-well screening and combined the results of the small molecules screen with an RNAi database based on lipid storage. […]
# Assay Protocol Summary: Measurements of NEFA released from lipid droplets or incorporated into the TG fraction were performed as previously described. […] Lipolysis was determined by measuring radioactivity released into the media in 1 h. […] Lipids were extracted by the Bligh-Dyer method, and 10% of the total lipid was analyzed by thin layer chromatography. AML12 cells treated with or without specific siRNAs were additionally incubated with either vehicle (DMSO), 5 uM of Exo1 (12.5 mg/ml DMSO), or BFA (10 mg/ml DMSO) during the time of radioactivity release into the media (2 h). NEFA incorporation into the TG fraction and NEFA release are calculated as […]/mg protein. […]
smiles,measurement,setting,value
COC(=O)c1ccccc1NC(=O)c1ccc(F)cc1,NEFA release change,,-0.35 nmol/mg (active)
same,NEFA release change,gammaCOP siRNA treatment,-0.3 nmol/mg
same,NEFA release change,measured here: ATGL siRNA treatment,-0.63 nmol/mg
same,NEFA release change,measured here: control siRNA treatment,-0.47 nmol/mg
